Measurements reported in ChEMBL document CHEMBL3988442, “University of Dundee, Small-Polar-MMV Screening Library” (2021).
The campaign covered roughly 69,000 compounds. About 1,000 (1.4%) showed an effect of 50% or more. This is one part of a sample in which strong results are shown more often than they occur.

System: Leishmania donovani
Assay: Leishmania intramacrophage assay
Type: functional, organism-based
Set-up: scale not given: in the data most compounds retested in dose-response had high values

**Q.** `Cc1cc(C(=O)N2C[C@@H](C(=O)O)[C@H](c3ccccc3C)C2)c(C)o1` was tested. Which “Percent Effect” value (30 µM, 30.03 µM) did it give?
**A.** -7.821%

**Q.** With `Cc1ccc(CN2CCc3nc(C(C)C)nc(O)c3CC2)s1` as the compound, how does the “Percent Effect” value (30.3 µM, […]) read?
**A.** 14.32%

**Q.** Which “Percent Effect” value (30.3 µM, […]) does the source give for `N#Cc1cccc(C(=O)N2C[C@H]3CC[C@@H]2CN(C(=O)C2CCC2)C3)c1` here?
**A.** 15.5%

**Q.** How did the “Percent Effect” value (30.3 µM, […]) turn out when `OCc1c(Cl)ncn1-c1ccc(F)cc1` was run?
**A.** 25.45%

**Q.** For `O=C(c1ccc(-c2ccc(O)nc2)s1)N1CCCCCC1`, which “Percent Effect” value (30.3 µM, […]) is on record?
**A.** 19.86%

**Q.** `Cc1noc(C)c1CN1CCC(NC(=O)OC(C)(C)C)CC1` was tested. Which “Percent Effect” value (30.3 µM, […]) did it give?
**A.** 3.614%

**Q.** For `Cc1cc2nc(C(C)C)cc(N3CCC(N(C)C)C3)n2n1` (stereo not given), which “Percent Effect” value (30.3 µM, […]) is on record?
**A.** 15.59%

**Q.** For `O=C(O)C(F)(F)F.O=C(c1cscn1)N1CCCC2(CCN2Cc2cccc(F)c2)C1` (stereo not given), which “Percent Effect” value (30.3 µM, […]) is on record?
**A.** 40.36%

**Q.** For `OC(CNc1ncnc2c1CCNCC2)C(F)(F)F` (stereo not given), which “Percent Effect” value (30.3 µM, […]) is on record?
**A.** 26.97%

**Q.** For `N#Cc1ccc(CN2C(=O)c3ccccc3CS2(=O)=O)cc1`, which “Percent Effect” value (30.3 µM, […]) is on record?
**A.** -16.87%

**Q.** How did the “Percent Effect” value (30.3 µM, […]) turn out when `CO[C@@H]1CO[C@@]2(CCCN(Cc3nc(C)cs3)C2)C1.O=C(O)C(F)(F)F` was run?
**A.** 100.6%

**Q.** For `CC(C)Cc1cc(C(=O)NCCn2nc3ccccn3c2=O)[nH]n1`, which “Percent Effect” value (30.3 µM, […]) is on record?
**A.** 7.621%

**Q.** `COc1cc2nc(NCc3cc(C)on3)nc(N)c2cc1OC` was tested. Which “Percent Effect” value (30.3 µM, […]) did it give?
**A.** -3.382%

**Q.** Which “Percent Effect” value (30.3 µM, […]) does the source give for `COC(=O)CN(C(=O)c1ccco1)c1cccc(F)c1` here?
**A.** -4.639%

**Q.** Which “Percent Effect” value (30.3 µM, […]) does the source give for `COc1c(CNCc2ccccc2-n2ccnc2)c(C)nn1C` here?
**A.** -14%

**Q.** Which “Percent Effect” value (30.3 µM, […]) does the source give for `Cc1cc2nc(C(C)C)cc(N3CCC(O)CC3)n2n1` here?
**A.** 27.64%

**Q.** How did the “Percent Effect” value (30.3 µM, […]) turn out when `Cc1ccccc1CCC1CCCN(C(=O)Cc2cc(=O)[nH]c(N)n2)C1` (stereo not given) was run?
**A.** -48.51%

**Q.** Which “Percent Effect” value (30.3 µM, […]) does the source give for `O=C1CO[C@H]2CN(Cc3ccc(F)c(F)c3)C[C@H]2N1` here?
**A.** 13.71%

**Q.** `CC(C)Cc1cc(CC2(NCc3ccco3)COC2)no1` was tested. Which “Percent Effect” value (30.3 µM, […]) did it give?
**A.** 63.35%

**Q.** `Cc1ccccc1C(=O)N1CC[C@H](O)[C@@H](N2CCOCC2)CC1` was tested. Which “Percent Effect” value (30.3 µM, […]) did it give?
**A.** 5.268%

**Q.** How did the “Percent Effect” value (30.3 µM, […]) turn out when `CSCC1CCN(C(=O)c2ccccc2NCc2cccnc2)C1` (stereo not given) was run?
**A.** -38.07%

**Q.** `Cc1c(-c2ccccc2)nc2c(c(C)c(C)n2CCN(C)C)c1N` was tested. Which “Percent Effect” value (30.3 µM, […]) did it give?
**A.** 99.06%

**Q.** Which “Percent Effect” value (30 µM, 30.03 µM) does the source give for `Cc1noc([C@@]23CCO[C@@H]2CCN(C(=O)C2CCOCC2)C3)n1` here?
**A.** -29.55%

**Q.** Which “Percent Effect” value (30.3 µM, […]) does the source give for `CC(Cc1cncs1)Nc1ncnc2cccc(F)c12` (stereo not given) here?
**A.** 50.92%

**Q.** For `Cc1ccc(C(=O)N2CCC3(CCN(Cc4ccccn4)C3=O)C2)cn1` (stereo not given), which “Percent Effect” value (30.3 µM, […]) is on record?
**A.** 50.83%

**Q.** With `CCCc1cc(CNC2CCN(c3nc4ccccc4s3)CC2)on1` as the compound, how does the “Percent Effect” value (30.3 µM, […]) read?
**A.** 35.92%

**Q.** `Cl.c1cc(NCc2ccncc2)nc(C2CCCNC2)c1` (stereo not given) was tested. Which “Percent Effect” value (30.3 µM, […]) did it give?
**A.** 20.7%

**Q.** `CN1C[C@@H](C(=O)N2CCOCC2)[C@@]2(CCc3ccccc3C(=O)N2)C1` was tested. Which “Percent Effect” value (30.3 µM, […]) did it give?
**A.** 0.0295%

**Q.** `CN(Cc1ccsc1)C(=O)c1nc(N2CCCCC2)ncc1Cl` was tested. Which “Percent Effect” value (30.3 µM, […]) did it give?
**A.** 60.89%

**Q.** `Cc1[nH]c2ccc(C#N)cc2c1CCNc1ncnc2c1CCNCC2` was tested. Which “Percent Effect” value (30.3 µM, […]) did it give?
**A.** 16.81%

**Q.** `COc1ccc(-c2cc(CNc3ncnc4c3CCNCC4)no2)cc1` was tested. Which “Percent Effect” value (30.3 µM, […]) did it give?
**A.** 66.16%

**Q.** How did the “Percent Effect” value (30.3 µM, […]) turn out when `CC(C)CN1C[C@H]2N(c3ncccn3)CCC[C@@]2(C(=O)NCC2CC2)C1` was run?
**A.** 11.67%

**Q.** `CCS(=O)(=O)N1CCCC2(CCCN2Cc2cccc(F)c2)C1.O=C(O)C(F)(F)F` (stereo not given) was tested. Which “Percent Effect” value (30.3 µM, […]) did it give?
**A.** 12.48%

**Q.** Which “Percent Effect” value (30.3 µM, […]) does the source give for `CCNc1ncc(-c2cc(-c3ccn(C)c3)nc(N)c2C#N)cn1` here?
**A.** -7.222%

**Q.** Which “Percent Effect” value (30.3 µM, […]) does the source give for `CCN1C(=O)[C@H]2CN(Cc3cccnc3)C[C@H]2C12CCN(C(C)=O)CC2` here?
**A.** 4.627%

**Q.** For `CC(CNc1cncc(-n2cccn2)n1)N(C)c1ccccc1` (stereo not given), which “Percent Effect” value (30 µM, 30.03 µM) is on record?
**A.** 31.44%

**Q.** `COC(=O)CCc1c(C)nn(-c2nc(C)cc(=O)[nH]2)c1C` was tested. Which “Percent Effect” value (30 µM, 30.03 µM) did it give?
**A.** -18.05%

**Q.** Which “Percent Effect” value (30.3 µM, […]) does the source give for `CC(=O)Nc1ccc(C(=O)N(C)Cc2cccc(F)c2)s1` here?
**A.** -28.94%

**Q.** For `Cc1ccccc1C(Nc1ncnc2c1CCNC2)c1ccccc1` (stereo not given), which “Percent Effect” value (30.3 µM, […]) is on record?
**A.** 61.26%

**Q.** With `O=C1CCCN1CCCN1CCCCC1Cn1cncn1` (stereo not given) as the compound, how does the “Percent Effect” value (30.3 µM, […]) read?
**A.** 26.96%

**Q.** `O=C1CC2(CCN(Cc3ccc4cccc(O)c4n3)CC2)CN1` was tested. Which “Percent Effect” value (30.3 µM, […]) did it give?
**A.** 0.5464%

**Q.** With `Cc1nc(N2C[C@@H](CN3CCCN(C)CC3)[C@@H](CO)C2)c2ccsc2n1` as the compound, how does the “Percent Effect” value (30.3 µM, […]) read?
**A.** -13.66%

**Q.** `CC(Cc1cccnc1)Nc1ncnc2cccc(F)c12` (stereo not given) was tested. Which “Percent Effect” value (30.3 µM, […]) did it give?
**A.** 5.204%

**Q.** For `O=C(O)c1cnc(OCC2CC2)c(Br)c1`, which “Percent Effect” value (30.3 µM, […]) is on record?
**A.** 4.629%

**Q.** `CN1CC(=O)N(c2ccccc2)CC12CCN(C(=O)c1cnccn1)C2.O=C(O)C(F)(F)F` (stereo not given) was tested. Which “Percent Effect” value (30.3 µM, […]) did it give?
**A.** 4.293%

**Q.** How did the “Percent Effect” value (30.3 µM, […]) turn out when `COCCn1cc(C(=O)N2CCCC2c2ccncc2)c2ccccc21` (stereo not given) was run?
**A.** -8.376%

**Q.** How did the “Percent Effect” value (30.3 µM, […]) turn out when `COc1ccc(CN2C[C@@H](CN(C)C)[C@@H](CO)C2)cc1CN1CCCC1` was run?
**A.** 7.971%

**Q.** For `CCOc1cc(-c2cc(=O)n3c(n2)CCCCC3)ccc1O`, which “Percent Effect” value (30.3 µM, […]) is on record?
**A.** -28.99%

**Q.** `O=C(O)C(F)(F)F.O=C([C@H]1COC[C@H]2CN(c3ncc(F)cn3)C[C@H]21)N1CCOCC1` was tested. Which “Percent Effect” value (30.3 µM, […]) did it give?
**A.** 11.96%

**Q.** How did the “Percent Effect” value (30.3 µM, […]) turn out when `Cn1cc(CN2CCC[C@]3(C[C@@H](Oc4ncccc4F)CO3)C2)cn1.O=C(O)C(F)(F)F.O=C(O)C(F)(F)F` was run?
**A.** 62.31%

**Q.** `CCC(C)Oc1ccc(CNCCNS(C)(=O)=O)cc1Cl` (stereo not given) was tested. Which “Percent Effect” value (30.3 µM, […]) did it give?
**A.** 32.76%

**Q.** For `Cc1ccc(CN2CCCC23CCN(S(=O)(=O)c2ccccc2)C3)o1` (stereo not given), which “Percent Effect” value (30 µM, 30.03 µM) is on record?
**A.** 49.3%

**Q.** How did the “Percent Effect” value (30.3 µM, […]) turn out when `COc1ccc(C(CNS(=O)(=O)c2cn(C)nc2C)N2CCCC2)cc1.Cl` (stereo not given) was run?
**A.** 23.75%

**Q.** For `CCSc1ccc(C(=O)N2CCCC2C(=O)N2CCOCC2)cn1` (stereo not given), which “Percent Effect” value (30.3 µM, […]) is on record?
**A.** -29.5%

**Q.** Which “Percent Effect” value (30.3 µM, […]) does the source give for `Cc1csc(CN2CCC[C@]3(C[C@@H](OCC4CC4)CO3)C2)n1.O=C(O)C(F)(F)F` here?
**A.** 2.266%

**Q.** How did the “Percent Effect” value (30.3 µM, […]) turn out when `NCCc1n[nH]c(=O)n1-c1cccc(Cl)c1Cl` was run?
**A.** 4.495%

**Q.** `NC(=O)CN1CCC(OCc2ccc(Cl)c(Cl)c2)CC1` was tested. Which “Percent Effect” value (30.3 µM, […]) did it give?
**A.** 39.98%

**Q.** With `Cc1nccn1CCN(C)c1nc(-c2ccc(Cl)cc2)nc2c1CNC2` as the compound, how does the “Percent Effect” value (30.3 µM, […]) read?
**A.** 51.4%

**Q.** `CSCC(C)(O)CNS(=O)(=O)c1cccc(Cl)c1` (stereo not given) was tested. Which “Percent Effect” value (30.3 µM, […]) did it give?
**A.** 18.54%

**Q.** How did the “Percent Effect” value (30.3 µM, […]) turn out when `COc1ccc2c(c1)OCC(CNc1cc(N)nc(SC)n1)C2` (stereo not given) was run?
**A.** 52.24%

**Q.** Which “Percent Effect” value (30.3 µM, […]) does the source give for `Cc1cc(Nc2cnccn2)nc(C2CCCN(CCO)C2)n1` (stereo not given) here?
**A.** 56.31%

**Q.** For `CCN(CC)C(=O)c1ccn(COc2cc(C)cc(C)c2)n1`, which “Percent Effect” value (30 µM, 30.03 µM) is on record?
**A.** 51.39%

**Q.** `Cc1nn(CCC#N)c(C)c1[C@@H]1C=C[C@@H](NCc2cccc(Cl)c2)C1` was tested. Which “Percent Effect” value (30.3 µM, […]) did it give?
**A.** -10.48%

**Q.** For `Cc1nn(CCC#N)c(C)c1[C@@H]1C=C[C@@H](NCc2ccc(F)cc2)C1`, which “Percent Effect” value (30.3 µM, […]) is on record?
**A.** 101.5%

**Q.** Which “Percent Effect” value (30.3 µM, […]) does the source give for `CNC(=O)N1C[C@H]2N(c3ncccn3)CCC[C@@]2(C(=O)NCC2CC2)C1` here?
**A.** 18.69%
